Legend:
Test in all cases: PBM binding z-score (relative to random genomic background probes); higher = stronger binding; sequences stand for … in GC…GCGATTGACAGCGTAGAATGAAGG
[1] = tested on: RARb homodimer (NR concentration 270 nM)
Outline: (§1)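 Antibodies against each partner of ligand-free nuclear receptor dimers (one per run) detected binding on custom Agilent 4×180K protein-binding microarrays after 1 h incubation. The double-stranded probes had 34-nt variable regions carrying direct-repeat seeds, single-nucleotide variants, half-site ablations and random human genomic background sequences. Binding z-scores, from regression-normalized fluorescence, use the random background probes as reference.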

[2] = tested on: RARg:RXRa (NR concentration 270 nM, RXRa partner concentration 90 nM)
Outline: as §1

[3] = tested on: RARg homodimer (NR concentration 270 nM)
Outline: as §1

[4] = tested on: RXRa DBDmut IVT, anti-RXR (DBD mutation: RXRa K156A/R161A, NR concentration 90 nM)
Outline: as §1

[5] = tested on: RXRa homodimer (NR concentration 180 nM)
Outline: as §1

[6] = tested on: THRa:RXRa (NR concentration 90 nM, RXRa partner concentration 90 nM)
Outline: as §1

[7] = tested on: THRa homodimer (NR concentration 90 nM)
Outline: as §1

[8] = tested on: VDR homodimer (NR concentration 270 nM)
Outline: as §1

[9] = tested on: VDR:RXRa (NR concentration 270 nM, RXRa partner concentration 90 nM)
Outline: as §1

Sequence | PBM binding z-score [1] | PBM binding z-score [2] | PBM binding z-score [3] | PBM binding z-score [4] | PBM binding z-score [5] | PBM binding z-score [6] | PBM binding z-score [7] | PBM binding z-score [8] | PBM binding z-score [9]
GCTGCTCGGTCAACTGATGGTCAGCTAAAGCTCG | 2.15 | 2.42 | 3.21 | -0.121 | -0.0356 | 0.0227 | -0.551 | -0.439 | –
TCGAGTAGCTTACGGGGGCATTCAGGGATGAAGA | 0.903 | 1.03 | 0.544 | 1.14 | 1.12 | 3.35 | 0.239 | 2.71 | 2.45
CATAGTTGGTCAAGGTCACACACGCTATAGGTAC | 4.31 | 4.62 | 4.62 | 2.04 | 4.73 | 4.18 | 4.02 | 3.8 | –
TAGCCTAGGTCATTCAGGGGCTAGTATAGAAAGC | 2.84 | 4.98 | 4.16 | 1.94 | 2.89 | 3.74 | 0.0111 | 0.805 | 2.8
CGAAATAGGTCAAAGGACAGTGAAAGGCGACGTA | 3.4 | 4.97 | 5.11 | 1.3 | 4.58 | 2.4 | -0.113 | 0.355 | –
CCGAGTCGGTTACGAGGGGGCATTCAGTGCGAAT | 1.4 | 1.66 | 1.41 | 0.587 | 0.76 | 2.35 | 0.015 | 3.2 | 3.65
CTATGTAGGTTAACGGGGTCATTCAGTTTGAAAG | 4.24 | 5.11 | 3.74 | 3.05 | 6.78 | 4.44 | 2.55 | 7.5 | –
CGAACTAGGTCAAAGGACAATGAAAGGCGACGTA | 3.04 | 4.01 | 4.77 | 1.13 | 3.35 | 2.67 | 0.783 | 0.585 | –
CCTCGGAGGACAGAAGGTCAGATCTGTCCGCTTT | 3.49 | 3.26 | 3.53 | 0.421 | 2.01 | 2.25 | 0.0201 | 0.21 | –
CAAACTAGGTCAAGGTCAAAGTAGGTTTGTGCCA | 5.18 | 6.25 | 6.86 | 3.11 | 6.11 | 4.6 | 3.96 | 4.8 | –
CCGAGTAGGTTAAGAGGGGGCATTCAGTGCGAAT | 2.25 | 2.76 | 2.49 | 2.04 | 1.76 | 3.73 | 0.843 | 4.02 | –
CCTAGTTGGCCAAGGTCACACACGCTATAGGTAC | 4.08 | 4.16 | 4.16 | 2.02 | 4.27 | 3.96 | 3.61 | 3.38 | –
TTACCAAGGTAAAAGGTCGTTGATGCACGCCTTG | 2.14 | 2.79 | 1.22 | 0.317 | 3.68 | 2.63 | 0.000698 | 1.44 | –
ATATGAAGGTTATCGGGTCATTCAGTTTGCGCAT | 3.17 | 4 | 2.89 | 2.04 | 4.02 | 3.38 | 2.69 | 4.06 | –
